40 molecules from PubChem BioAssay (NCI) can be followed below.

SMILES strings stand for the structures. The panel holds about 83,000 compounds, 20% with a hit somewhere; the sample as a whole holds those more often.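 Testing used 96-well plates and a 48-hour single-concentration exposure. Example: -40 means 40% of the starting cells died.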 Unmarked numbers belong to inactive results. Calls of active or inactive are those of the source.

This test has as its system SK-MEL-5 melanoma. Kind of test: NCI-60 one-dose screen, 48 h (100 = growth as untreated, 0 = no growth, -100 = all killed). Conditions: 10 µM unless noted. How it is done: Growth inhibition of the SK-MEL-5 human tumor cell line is measured as a screen for anti-cancer activity. Cells are grown in 96 well plates and exposed to the test compound for 48 hours. Compounds are tested at a single concentration, which is 10^-5 M for most compounds. The reported endpoint is percent growth (GI% or GIPRCNT), where numbers from 0 - 100% represent growth inhibition, and numbers from -100% - 0 represent cell death. For example, a value of 40 represents 60% growth inhibition. A value of 0 means no net growth occurred over the course of the experiment. A value of -40 indicates 40% of cells at the beginning of the experiment died by the end of the experiment. A value of -100 means all cells are dead at the end of the experiment.
NCI-60 Human Tumor Cell Lines Screen was performed using the standard one-dose NCI protocol, which is described in more detail at https://dtp.cancer.gov/discovery_development/nci-60/default.htm.
Compounds with GIPRCNT values below 10 were considered active. Activity score was based on GIPRCNT using the following formula: […]
Score is 0 for GIPRCNT values of 100 or above, 50 for GIPRCNT values of 0, and 100 for GIPRCNT values of -100.
As to `COc1ccc(C2=NN(C(C)=O)C(c3cccc(Nc4ccnc5cc(Cl)ccc45)c3)C2)cc1` (stereo not given), the growth was 43.7%.

For the molecule `C/C(=C\CCc1ccoc1)CC/C=C(\C)CCCN1CCOCC1`, the growth is 15.6%.

Take `N#Cc1c(-c2ccc(F)cc2)n2c(nc1=O)SC(=O)C2=O`: the growth was 96.5%.

As for `N/C(=N\c1nc2ccccc2s1)NC(=O)Nc1ccccc1Cl`, the growth is 23.8%.

With `O=C1OC2(c3ccccc31)c1ccccc1-c1ccccc12`, the growth was 78.9%.

As to `O=C(COc1ccc(/C=C2\Cc3ccccc3C2=O)cc1)c1ccc(Cl)cc1`, the growth is 98.4%.

Turning to `CC(NC(N)=S)c1ccccc1` (stereo not given), the growth is 99.6%.

As to `O=[N+]([O-])c1ccc(N=Nc2c(Cl)cc(O)cc2Cl)cc1`, the growth is -58.7% (active).

Consider `O=C(/C=C/c1cccc(O)c1)c1cccc(-n2cc(-c3ccccc3)[nH]c2=O)c1`, for which the growth is 55.3%.

For `Cc1ccccc1NC(=O)NC(CC(N)=O)c1ccc2c(c1)nc(-c1cccc(Oc3ccc(C(C)(C)C)cc3)c1)n2CCCN1CCCCC1C` (stereo not given), the growth is -73% (active).

On to `COc1ccc2c(c1)[n+](=O)c(/C=C/C(=O)c1cc(OC)c(OC)c(OC)c1)c(C)n2[O-]`, for which the growth was 93.4%.

As to `CCOC(=O)c1sc(NC(=O)COc2ccc(/C=C3\CCc4cc(OC)ccc4C3=O)cc2)nc1C`, the growth was 96.6%.

In the case of `CNNc1ncnc2c1cnn2-c1ccc(S(N)(=O)=O)cc1`, the growth is 91.2%.

Turning to `Oc1ccccc1/C=N/N1CCCCCC1`, the growth is 94.2%.

Regarding `Cc1cc(Cl)ccc1Nc1nc(C(F)(F)F)ccc1C(=O)N/N=C/c1ccc(Cl)cc1`, the growth was -13.8% (active).

Regarding `COc1cc(/C=N/NC(=O)c2ccc(C(F)(F)F)nc2Nc2ccc(Cl)cc2C)ccc1O`, the growth is -61.3% (active).

`Cc1cc(C)c2c(N)c3cccc(C)c3nc2n1`: the growth was -38.7% (active).

For the molecule `CN1CCC[C@@H]1CCO[C@](C)(c1ccccc1)c1ccc(Cl)cc1`, the growth is -100% (active).

Regarding `N#Cc1c(NC(=O)c2ccco2)[n+]([O-])c2ccccc2[n+]1[O-]`, the growth was 91%.

As to `O=C(c1ccc(Cl)cc1)c1ccc(Cl)cc1`, the growth was 96.4%.

With `O=C(NC1CCCCC1)c1ccc(Nc2ncnc3c2cnn3-c2ccccc2)cc1`, the growth was 75.4%.

As to `CCN1CCN(c2nc(NNC(=O)Cc3ccccc3)nc(N3CCN(C(c4ccccc4)c4ccccc4)CC3)n2)CC1`, the growth was 2.68% (active).

`O=C(C(=O)c1cc(Br)ccc1O)c1cc(Br)ccc1O`: the growth is 14.7%.

`Cc1ccc(N/N=C(/C(=O)c2ccc(Cl)cc2)c2nc(C)cc(=O)[nH]2)cc1`: the growth is 82.5%.

For the molecule `COc1ccc(C(=O)COc2ccc(/C=C3\Oc4ccc5ccccc5c4C3=O)cc2)cc1`, the growth was 95.7%.

In the case of `CN(C)CCC(=O)Nc1ccc(-n2cc(-c3cccc(NC(=S)Nc4cccc(-c5cn(-c6ccc(NC(=O)CCN(C)C)cc6)nn5)c4)c3)nn2)cc1`, the growth is 97.2%.

In the case of `CCCCN=C(N)c1ccc(OCCSCCOc2ccc(C(N)=NCCCC)cc2)cc1`, the growth was 22.6%.

In the case of `CCCCCc1c(C)[nH]c(/C=C2\N=C(c3ccc[nH]3)C=C2Oc2ccccc2)c1C`, the growth was -61% [100 µM] (active).

Turning to `Cc1ccc(-c2csc(N)n2)cc1`, the growth is 97.1%.

`c1ccc(-c2nc(Nc3nccnn3)c3ccccc3n2)cc1`: the growth was 99.1%.

Take `CC1CC=CCC1C1OCC(C)(C)CO1` (stereo not given): the growth was 104%.

For `COc1cccc(/C=C2\Cc3ccccc3C2=O)c1`, the growth is 100%.

Regarding `COc1cccc(/C=N\NC(=O)c2ccncc2)c1O`, the growth is 58.8%.

As to `COc1cc(/C=C/c2cc(/C=C/c3ccc(O)c(OC)c3)n(C(=O)c3ccc(Cl)cc3)n2)ccc1O`, the growth is -32.4% (active).

Turning to `COc1ccc(-c2cc(-c3cccnc3)nc3sc(C(=O)Nc4ccccc4)c(N)c23)cc1OC`, the growth is 75.1%.

For the molecule `Cc1cc(Br)c(C)cc1Br`, the growth was 96.9%.

On to `COc1cc(-c2nnc(-c3nc(-c4cc(OC)c(OC)c(OC)c4)n4ccccc34)o2)ccc1N`, for which the growth is 56.1%.

`Oc1c(Cl)cc(Oc2cc(Cl)c(O)c(CN3CCOCC3)c2)cc1CN1CCOCC1`: the growth is 87.5%.

As for `Nc1nc(NC2CC2)c2ncn(C3C=CC(CO)C3)c2n1` (stereo not given), the growth was 91.6%.

Take `CCSCC1CC(O)(c2ccccc2)C(c2ccccc2)C(c2ccc(Cl)cc2)O1` (stereo not given): the growth was -94.8% (active).
